ChEMBL document CHEMBL1157539, “Thousands of chemical starting points for antimalarial lead identification” (Nature, 2010)

These molecules were tested on Plasmodium falciparum (assay: GSK_TCMDC: Inhibition of Plasmodium falciparum 3D7 in whole red blood cells, using parasite LDH activity as an index of growth. Test compounds present at 2uM).
Assay type: functional

Structure (SMILES) | Inhibition [%]
O=C(Nc1cccc(OCc2ccccc2)c1)c1ccc(CN2CCC(Cc3ccccc3)CC2)cc1 | 100
Cc1ccc(S(=O)(=O)NC2CCN(CCNC(=O)Nc3cc(C)nc4ccccc34)C2)cc1 (stereo not drawn) | 97
Clc1cc2c(Nc3ccc(Oc4ccccc4)cc3)ccnc2cc1-c1ccc(CNCCN2CCOCC2)o1 | 100
CCOC(=O)c1ccc(Nc2cc(Nc3ccc(C(=O)OCC)cc3)nc(C)n2)cc1 | 99
CCCCCN1CCCC(NS(=O)(=O)c2cccc(C(=O)Nc3cccc(C(F)(F)F)c3)c2)C1.O=C(O)C(F)(F)F (stereo not drawn) | 86
N#Cc1cccc(NC(=O)NC2CCN(CCCCCNC(=O)C3CC3c3ccc(Cl)c(Cl)c3)CC2)c1 (stereo not drawn) | 100

What follows are molecules tested on Plasmodium falciparum (assay: GSK_TCMDC: Inhibition of Plasmodium falciparum Dd2 in whole red blood cells, using parasite LDH activity as an index of growth. Test compounds present at 2uM).
Assay type: functional

Structure (SMILES) | Inhibition [%]
CCCCNS(=O)(=O)c1ccc(NC(=O)c2cc([N+](=O)[O-])ccc2Cl)cc1 | 47
Cc1ccc(Sc2ccc(NC(=O)CN3CCN(C(=O)c4ccco4)CC3)cc2)cc1C | 84
O=C(NCC1CCN(Cc2cccc(C(F)(F)F)c2)C1)c1cc(-c2cccc(F)c2)cs1.O=C(O)C(F)(F)F (stereo not drawn) | 5
COc1ccc(NC(=O)/C=C/c2ccccc2Cl)cc1OCCN1CCC(N2CCCC2)CC1.O=C(O)C(=O)O | 23
O=C(Nc1ccc(Cl)cc1)c1ccc(CN2CCCN(Cc3cccc(Cl)c3)CC2)cc1.O=C(O)C(F)(F)F | 15
O=C(Nc1ccc(C(F)(F)F)cc1)N[C@H]1CCN(CCCCCNC(=O)C2CC2c2ccc(Cl)c(Cl)c2)C1 (stereo partly drawn) | 0
O=C(Nc1cccc(OC2CCN(Cc3ccc(F)cc3)CC2)c1)c1ccc(C(F)(F)F)cc1.O=C(O)C(F)(F)F | 6
